Assay results taken from PubChem BioAssay (EPA / NIEHS).
Inconclusive results are not listed. The source made the active and inactive calls. Rule for the calls: active = hit-call score of the fitted dose curve at least 0.9, where 1 is the maximum; inconclusive = response in the unintended direction; inactive = score below 0.9.

Legend:
[1] = molecular target: Androgen receptor (Homo sapiens) (UniProt P10275); assay: ATG_AR_TRANS: Attagene TRANS-FACTORIAL HepG2 Assay for human Androgen Receptor (AR) (AID 2282973); conditions: HepG2 Attagene TRANS-FACTORIAL AR reporter transcription
Sequence of Androgen receptor (Homo sapiens) (P10275 whole entry, looked up, the tested form may be a part): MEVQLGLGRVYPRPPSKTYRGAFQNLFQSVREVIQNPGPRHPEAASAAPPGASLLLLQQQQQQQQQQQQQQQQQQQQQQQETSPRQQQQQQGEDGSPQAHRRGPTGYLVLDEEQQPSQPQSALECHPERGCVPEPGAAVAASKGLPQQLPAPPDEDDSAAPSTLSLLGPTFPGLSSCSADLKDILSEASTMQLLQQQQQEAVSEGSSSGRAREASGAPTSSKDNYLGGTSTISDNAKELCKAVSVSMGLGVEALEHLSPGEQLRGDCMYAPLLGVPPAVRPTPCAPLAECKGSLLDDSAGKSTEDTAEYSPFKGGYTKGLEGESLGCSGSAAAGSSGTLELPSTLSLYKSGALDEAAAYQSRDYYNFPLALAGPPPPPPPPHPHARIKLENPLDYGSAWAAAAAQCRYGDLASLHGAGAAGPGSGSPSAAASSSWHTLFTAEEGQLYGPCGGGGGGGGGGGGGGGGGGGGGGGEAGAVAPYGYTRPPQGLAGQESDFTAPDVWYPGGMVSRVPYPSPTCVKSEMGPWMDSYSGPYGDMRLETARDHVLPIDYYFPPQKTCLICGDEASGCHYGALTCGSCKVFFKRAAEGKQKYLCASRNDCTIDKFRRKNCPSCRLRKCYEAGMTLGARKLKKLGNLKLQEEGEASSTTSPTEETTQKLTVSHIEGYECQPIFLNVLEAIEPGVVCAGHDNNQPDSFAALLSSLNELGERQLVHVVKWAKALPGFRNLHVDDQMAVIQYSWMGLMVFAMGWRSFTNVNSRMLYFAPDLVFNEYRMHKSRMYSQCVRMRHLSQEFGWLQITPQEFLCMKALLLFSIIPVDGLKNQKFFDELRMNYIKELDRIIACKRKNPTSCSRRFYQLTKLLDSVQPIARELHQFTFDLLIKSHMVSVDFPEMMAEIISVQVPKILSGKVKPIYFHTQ
Procedure, shortened: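 HepG2 cells transiently transfected with AR-Gal4 chimera and GAL4-UAS reporter units; chemical exposure 24 h. Reporter mRNA quantified by RT-PCR with fluorescent labelling and capillary electrophoresis; gain-of-signal fitted against DMSO.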

[2] = molecular target: human AMP-activated Protein Kinase, alpha 1 (AMPKa1), PRKAA1 (gene 5562) (UniProt Q13131); assay: NVS_ENZ_hAMPKa1: NovaScreen (NVS) Enzymatic Assay for human AMP-activated Protein Kinase, alpha 1 (AMPKa1) (AID 2283130)
Sequence of human AMP-activated Protein Kinase, alpha 1 (AMPKa1), PRKAA1 (gene 5562) (Q13131 whole entry, looked up): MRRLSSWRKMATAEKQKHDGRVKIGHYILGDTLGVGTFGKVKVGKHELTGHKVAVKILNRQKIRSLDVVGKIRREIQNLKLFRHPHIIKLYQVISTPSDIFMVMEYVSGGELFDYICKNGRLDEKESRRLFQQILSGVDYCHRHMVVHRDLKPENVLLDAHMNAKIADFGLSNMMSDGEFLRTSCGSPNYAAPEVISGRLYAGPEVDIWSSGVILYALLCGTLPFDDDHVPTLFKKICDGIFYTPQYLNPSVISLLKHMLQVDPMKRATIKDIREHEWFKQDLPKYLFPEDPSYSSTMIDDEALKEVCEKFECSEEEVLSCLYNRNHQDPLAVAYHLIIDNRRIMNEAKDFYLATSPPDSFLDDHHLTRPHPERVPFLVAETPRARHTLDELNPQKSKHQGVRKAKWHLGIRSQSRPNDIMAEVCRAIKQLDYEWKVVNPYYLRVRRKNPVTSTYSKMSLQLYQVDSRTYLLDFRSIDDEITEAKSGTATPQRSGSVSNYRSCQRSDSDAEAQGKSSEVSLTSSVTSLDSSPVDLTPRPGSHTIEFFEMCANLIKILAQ
Procedure, shortened: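 Compounds were screened in duplicate at 25 uM, and those reaching ~30% inhibition were titrated up to 50 uM. The enzyme was recombinant human AMPKα1, and kinase turnover was read by fluorescence/mobility shift 1 h post-dosing as loss of signal versus DMSO.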

[3] = molecular target: human Ephrin type-A Receptor 2 (EphA2), EPHA2 (gene 1969) (UniProt P29317); assay: NVS_ENZ_hEphA2: NovaScreen (NVS) Enzymatic Assay for human Ephrin type-A Receptor 2 (EphA2) (AID 2283155)
Procedure, shortened: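 Enzyme activity of recombinant EphA2 read by fluorescence after mobility-shift separation, 1 h after dosing. Chemicals first tested at 25 uM (duplicate); those passing threshold run as concentration series, top 50 uM, single replicate, relative to DMSO.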

[4] = molecular target: rat Adenylate Cyclase, Forskolin Stimulated, Adcy5 (gene 64532) (UniProt Q04400); assay: NVS_ENZ_rACFSKBinding: NovaScreen (NVS) Enzymatic Assay for rat Adenylate Cyclase, Forskolin Stimulated (AID 2283232)
Procedure, shortened: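 Chemicals were first tested at 25 uM in duplicate, then hits run as concentration series with top concentration 50 uM. Enzyme source was rat forebrain membranes; radiometric filter read-out after 1 h, referenced to DMSO.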

[5] = molecular target: rat Corticotropin Releasing Factor Receptor (CRF), Crhr1 (gene 58959) (UniProt P35353); assay: NVS_GPCR_rCRF: NovaScreen (NVS) G Protein-Coupled Receptor Assay for rat Corticotropin Releasing Factor Receptor (CRF) (AID 2283300)
Sequence of rat Corticotropin Releasing Factor Receptor (CRF), Crhr1 (gene 58959) (P35353 whole entry, looked up): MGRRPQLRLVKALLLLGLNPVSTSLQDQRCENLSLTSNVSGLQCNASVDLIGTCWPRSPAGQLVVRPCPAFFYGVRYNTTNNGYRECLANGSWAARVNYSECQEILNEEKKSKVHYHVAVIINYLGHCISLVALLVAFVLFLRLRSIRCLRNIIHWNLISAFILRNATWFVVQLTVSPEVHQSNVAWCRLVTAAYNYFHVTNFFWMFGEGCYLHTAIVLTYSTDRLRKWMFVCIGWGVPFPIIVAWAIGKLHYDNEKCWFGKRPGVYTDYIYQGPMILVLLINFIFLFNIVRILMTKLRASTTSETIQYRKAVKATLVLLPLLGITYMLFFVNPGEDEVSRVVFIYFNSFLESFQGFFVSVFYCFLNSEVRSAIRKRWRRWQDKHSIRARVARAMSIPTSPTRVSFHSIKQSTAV
Procedure, shortened: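 Single-concentration (25 uM, duplicate) radioligand binding on rat cortical membrane preparations, counted by scintillation after 2 h. Activity scored as signal loss relative to DMSO negative control.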

[6] = molecular target: human Acetylcholinesterase (AChE), ACHE (gene 43) (UniProt P22303); assay: NVS_ENZ_hAChE: NovaScreen (NVS) Enzymatic Assay for human Acetylcholinesterase (AChE) (AID 2283129)
Sequence of human Acetylcholinesterase (AChE), ACHE (gene 43) (P22303 whole entry, looked up): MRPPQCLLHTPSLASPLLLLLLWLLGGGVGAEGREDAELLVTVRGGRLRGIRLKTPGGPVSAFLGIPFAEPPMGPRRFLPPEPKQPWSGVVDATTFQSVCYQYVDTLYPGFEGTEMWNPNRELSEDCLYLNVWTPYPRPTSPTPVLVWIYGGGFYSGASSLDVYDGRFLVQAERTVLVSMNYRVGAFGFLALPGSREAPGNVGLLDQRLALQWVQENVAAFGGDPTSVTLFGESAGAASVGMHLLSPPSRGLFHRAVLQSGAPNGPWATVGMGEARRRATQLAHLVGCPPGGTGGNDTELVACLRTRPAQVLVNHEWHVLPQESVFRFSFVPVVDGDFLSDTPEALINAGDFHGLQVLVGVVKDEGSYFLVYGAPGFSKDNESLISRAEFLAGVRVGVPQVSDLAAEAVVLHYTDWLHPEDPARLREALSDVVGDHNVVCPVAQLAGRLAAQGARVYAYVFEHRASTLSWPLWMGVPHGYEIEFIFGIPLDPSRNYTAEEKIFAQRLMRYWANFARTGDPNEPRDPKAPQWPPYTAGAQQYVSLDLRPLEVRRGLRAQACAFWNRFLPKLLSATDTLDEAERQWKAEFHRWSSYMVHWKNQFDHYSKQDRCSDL
Procedure, shortened: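 Actives from a duplicate single-point screen (25 uM) were followed up in concentration series. Enzyme activity read by absorbance (colorimetric) 0.33 hour after dosing, cell-free, normalized to DMSO, with loss of signal scored.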

[7] = molecular target: human Raf-1 Proto-Oncogene, serine/threonine Kinase (RAF1), RAF1 (gene 5894) (UniProt P04049); assay: NVS_ENZ_hRAF1: NovaScreen (NVS) Enzymatic Assay for human Raf-1 Proto-Oncogene, serine/threonine Kinase (RAF1) (AID 2283216)
Procedure, shortened: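 Single-point screening at 25 uM (duplicate), followed by singleton concentration-response to 50 uM maximum for chemicals exceeding threshold. Enzyme activity from fluorescent substrate-product mobility-shift separation after 1 h, relative to DMSO.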

[8] = molecular target: Voltage-dependent N-type calcium channel subunit alpha-1B (Rattus norvegicus) (UniProt Q02294); assay: NVS_IC_rCaChN: NovaScreen (NVS) Ion Channel Assay for rat Calcium Channel, Type N (CaChN) (AID 2283317)
[9] = molecular target: human MET Proto-Oncogene, Receptor Tyrosine Kinase (MET), MET (gene 4233) (UniProt P08581); assay: NVS_ENZ_hMet: NovaScreen (NVS) Enzymatic Assay for human MET Proto-Oncogene, Receptor Tyrosine Kinase (MET) (AID 2283180)
Procedure, shortened: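 Hits from a 25 uM duplicate screen were retested in concentration series up to 50 uM. Enzyme activity was measured by fluorescence after electrophoretic separation of product from substrate, 1 h after compound addition, relative to DMSO.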

[10] = molecular target: human Matrix Metalloproteinase-1 (MMP1), MMP1 (gene 4312) (UniProt P03956); assay: NVS_ENZ_hMMP1: NovaScreen (NVS) Enzymatic Assay for human Matrix Metalloproteinase-1 (MMP1) (AID 2283181)
Procedure, shortened: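 Cell-free fluorescent substrate assay of human MMP1, read after 1 h. A single 25 uM duplicate screen was followed by concentration series to a maximum of 50 uM for actives meeting threshold; inhibition analysed against DMSO baseline.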

[11] = molecular target: rat Monoamine Oxidase, MAO-B, Central (MAOBC), Maob (gene 25750) (UniProt P19643); assay: NVS_ENZ_rMAOBC: NovaScreen (NVS) Enzymatic Assay for rat Monoamine Oxidase, MAO-B, Central (MAOBC) (AID 2283238)
Sequence of rat Monoamine Oxidase, MAO-B, Central (MAOBC), Maob (gene 25750) (P19643 whole entry, looked up): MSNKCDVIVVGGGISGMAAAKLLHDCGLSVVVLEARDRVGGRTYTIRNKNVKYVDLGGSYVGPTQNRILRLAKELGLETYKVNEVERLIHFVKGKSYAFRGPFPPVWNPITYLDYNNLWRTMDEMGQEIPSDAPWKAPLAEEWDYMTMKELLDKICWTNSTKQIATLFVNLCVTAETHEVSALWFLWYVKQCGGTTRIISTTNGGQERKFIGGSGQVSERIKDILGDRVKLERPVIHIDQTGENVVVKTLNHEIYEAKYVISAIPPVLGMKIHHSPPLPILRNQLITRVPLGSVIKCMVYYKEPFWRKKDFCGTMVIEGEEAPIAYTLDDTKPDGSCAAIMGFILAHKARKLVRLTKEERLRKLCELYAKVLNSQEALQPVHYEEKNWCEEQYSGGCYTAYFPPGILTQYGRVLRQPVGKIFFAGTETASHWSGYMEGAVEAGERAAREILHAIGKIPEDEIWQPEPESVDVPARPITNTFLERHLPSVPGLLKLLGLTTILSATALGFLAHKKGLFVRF
Procedure, shortened: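 Actives from a duplicate 25 uM screen went on to singleton concentration-response with a 50 uM maximum. Enzyme source was rat brain tissue MAO-B, assayed cell-free. Radiolabelled product was counted by scintillation 1.17 h post-dose, with signal loss relative to DMSO.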

[12] = molecular target: rat Monoamine Oxidase, MAO-B, Peripheral (MAOBP), Maob (gene 25750) (UniProt P19643); assay: NVS_ENZ_rMAOBP: NovaScreen (NVS) Enzymatic Assay for rat Monoamine Oxidase, MAO-B, Peripheral (MAOBP) (AID 2283242)
Sequence of rat Monoamine Oxidase, MAO-B, Peripheral (MAOBP), Maob (gene 25750) (P19643 whole entry, looked up): as above

[13] = molecular target: human Fibroblast Growth Factor Receptor 1 (FGFR1), FGFR1 (gene 2260) (UniProt P11362); assay: NVS_ENZ_hFGFR1: NovaScreen (NVS) Enzymatic Assay for human Fibroblast Growth Factor Receptor 1 (FGFR1) (AID 2283159);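 note: hits lower the signal so potencies describe inhibitors of the kinase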
Procedure, shortened: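 Cell-free recombinant kinase with fluorescent substrate, product separated by electrophoretic mobility shift; read 1 hour after dosing, loss of signal relative to DMSO. Initial screen in duplicate at 25 uM, actives followed in concentration series.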

[14] = molecular target: human Caspase 2 (CASP2), CASP2 (gene 835) (UniProt P42575); assay: NVS_ENZ_hCASP2: NovaScreen (NVS) Enzymatic Assay for human Caspase 2 (CASP2) (AID 2283135)
Sequence of human Caspase 2 (CASP2), CASP2 (gene 835) (P42575 whole entry, looked up): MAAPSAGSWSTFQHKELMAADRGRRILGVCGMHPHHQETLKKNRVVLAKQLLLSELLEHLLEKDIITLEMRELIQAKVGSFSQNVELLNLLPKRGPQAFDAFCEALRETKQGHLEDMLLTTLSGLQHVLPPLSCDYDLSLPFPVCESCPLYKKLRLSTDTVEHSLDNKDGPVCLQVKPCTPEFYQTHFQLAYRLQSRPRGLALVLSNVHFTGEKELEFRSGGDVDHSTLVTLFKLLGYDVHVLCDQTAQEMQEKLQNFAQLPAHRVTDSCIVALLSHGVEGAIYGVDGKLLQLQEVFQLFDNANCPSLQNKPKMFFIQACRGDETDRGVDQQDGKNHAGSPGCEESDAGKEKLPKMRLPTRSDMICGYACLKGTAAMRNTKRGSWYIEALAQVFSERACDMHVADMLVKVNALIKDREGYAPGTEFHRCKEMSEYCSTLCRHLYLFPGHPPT
Procedure, shortened: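 Single-point duplicate testing at 25 uM preceded concentration series topping at 50 uM. Activity of the recombinant E. coli-derived protease was followed by fluorescent substrate cleavage 1 h post-dosing, relative to DMSO.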

[15] = molecular target: rat Acetylcholinesterase (AChE), Ache (gene 83817) (UniProt P37136); assay: NVS_ENZ_rAChE: NovaScreen (NVS) Enzymatic Assay for rat Acetylcholinesterase (AChE) (AID 2283233)
Sequence of rat Acetylcholinesterase (AChE), Ache (gene 83817) (P37136 whole entry, looked up): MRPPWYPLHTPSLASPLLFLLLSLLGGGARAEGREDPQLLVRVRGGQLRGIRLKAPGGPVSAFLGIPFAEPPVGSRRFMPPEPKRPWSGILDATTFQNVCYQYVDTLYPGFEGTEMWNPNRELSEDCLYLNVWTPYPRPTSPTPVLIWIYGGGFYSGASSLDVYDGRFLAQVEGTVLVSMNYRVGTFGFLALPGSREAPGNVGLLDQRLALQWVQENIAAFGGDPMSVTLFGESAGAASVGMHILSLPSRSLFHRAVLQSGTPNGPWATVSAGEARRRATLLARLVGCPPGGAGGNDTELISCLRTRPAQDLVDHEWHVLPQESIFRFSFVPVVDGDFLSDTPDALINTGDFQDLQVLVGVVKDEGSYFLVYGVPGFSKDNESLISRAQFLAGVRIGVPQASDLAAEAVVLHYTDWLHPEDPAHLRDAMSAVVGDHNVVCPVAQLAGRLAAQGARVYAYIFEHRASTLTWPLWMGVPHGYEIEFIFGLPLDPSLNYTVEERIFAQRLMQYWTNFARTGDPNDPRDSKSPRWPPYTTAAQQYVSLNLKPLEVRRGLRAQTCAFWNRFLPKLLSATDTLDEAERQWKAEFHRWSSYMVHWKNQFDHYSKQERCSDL
Procedure, shortened: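 Compounds first screened at 25 uM in duplicate, then those passing threshold tested in concentration series up to 50 uM, against AChE from rat brain membranes. Enzyme activity read by absorbance at 0.33 h; inhibition scored versus DMSO.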

[16] = tested on: rat Monoamine Oxidase, MAO-A, Central (MAOAC), gene 29253; assay: NVS_ENZ_rMAOAC: NovaScreen (NVS) Enzymatic Assay for rat Monoamine Oxidase, MAO-A, Central (MAOAC) (AID 2283243);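 note: potency refers to inhibition seen as signal drop below DMSO baseline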
Procedure, shortened: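 Lysate-based radiometric enzyme assay using rat brain tissue; 1.5 h treatment; 25 uM single-point duplicate screen, concentration-response follow-up; loss of signal versus DMSO.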

[17] = molecular target: rat Neurotensin Receptor (NTS), Ntsr1 (gene 366274) (UniProt P20789); assay: NVS_GPCR_rNTS: NovaScreen (NVS) G Protein-Coupled Receptor Assay for rat Neurotensin Receptor (NTS) (AID 2283308)
Procedure, shortened: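 Single-point duplicates at 25 uM, then concentration series to 50 uM max for hits, measured radioligand displacement on rat forebrain membrane preparations. Bound label counted by filtration scintillation at 1 h; signal loss relative to DMSO fitted.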

[18] = molecular target: Norway rat Vesicular Monoamine Transporter (VMAT2), neurotransmitter transporter, Slc18a2 (gene 25549) (UniProt Q01827); assay: NVS_TR_rVMAT2: NovaScreen (NVS) Transporter Assay for Norway rat Vesicular Monoamine Transporter (VMAT2), neurotransmitter transporter (AID 2283376);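 note: actives lower the bound radioligand signal below the DMSO level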
Sequence of Norway rat Vesicular Monoamine Transporter (VMAT2), neurotransmitter transporter, Slc18a2 (gene 25549) (Q01827 whole entry, looked up): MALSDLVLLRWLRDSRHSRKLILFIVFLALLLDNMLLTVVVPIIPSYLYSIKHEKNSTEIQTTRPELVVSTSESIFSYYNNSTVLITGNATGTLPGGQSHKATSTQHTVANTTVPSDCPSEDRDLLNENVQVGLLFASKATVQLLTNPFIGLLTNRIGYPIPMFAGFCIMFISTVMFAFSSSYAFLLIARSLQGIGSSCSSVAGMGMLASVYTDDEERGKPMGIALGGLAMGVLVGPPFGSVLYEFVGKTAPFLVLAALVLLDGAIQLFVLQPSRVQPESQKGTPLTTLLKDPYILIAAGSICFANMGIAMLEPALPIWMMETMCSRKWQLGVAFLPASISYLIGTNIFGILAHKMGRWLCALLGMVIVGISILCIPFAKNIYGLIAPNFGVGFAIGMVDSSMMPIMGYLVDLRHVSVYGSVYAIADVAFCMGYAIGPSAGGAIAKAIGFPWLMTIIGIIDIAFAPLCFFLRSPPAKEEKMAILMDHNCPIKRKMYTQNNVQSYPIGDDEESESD
Procedure, shortened: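 Using rat forebrain membranes, specific radioligand binding to VMAT2 was measured by filtration and scintillation counting after 1 hour. Chemicals screened at 25 uM in duplicate, actives retested in concentration series, DMSO baseline.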

[19] = molecular target: human Protein Tyrosine Phosphatase Receptor Type C (PTPRC), PTPRC (gene 5788) (UniProt P08575); assay: NVS_ENZ_hPTPRC: NovaScreen (NVS) Enzymatic Assay for human Protein Tyrosine Phosphatase Receptor Type C (PTPRC) (AID 2283212)
Procedure, shortened: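 Absorbance-based phosphatase activity of human PTPRC protein extracted from yeast was measured 1 h post-dosing. Compounds first tested at 25 uM in duplicate, then those passing threshold in singleton concentration series to 50 uM.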

## CCN(CC)C(=S)SSC(=S)N(CC)CC
[1]
  outcome: inactive
[2]
  outcome: inactive
[3]
  outcome: inactive
[4]
  AC50: 6.29 µM (active)
[5]
  outcome: inactive

## O=C(O)c1cccc(N(Cc2cccnc2)c2ccc(OC(F)F)c(OC(F)F)c2)c1
[1]
  outcome: inactive
[6]
  AC50: 8.26 µM (active)
[7]
  outcome: inactive
[8]
  outcome: inactive

## COc1ccc(S(=O)(=O)N2C(=O)[C@@](c3ccccc3OC)(N3C[C@H](O)C[C@H]3C(=O)N(C)C)c3cc(Cl)ccc32)c(OC)c1
[1]
  outcome: inactive
[9]
  outcome: inactive
[10]
  outcome: inactive
[11]
  outcome: inactive
[12]
  outcome: inactive

## CCCCCCCCN(C)CCCCCCCC
[1]
  outcome: inactive
[13]
  AC50: 36.1 µM (active)

## CN(C)c1ccc(C(=C2C=CC(=[N+](C)C)C=C2)c2ccc(N(C)C)cc2)cc1
[1]
  outcome: inactive
[6]
  AC50: 6.48 µM (active)
[14]
  AC50: 18.2 µM (active)
[15]
  AC50: 17.1 µM (active)
[12]
  AC50: 25 µM (active)
[16]
  AC50: 25 µM (active)
[17]
  AC50: 6.82 µM (active)
[18]
  AC50: 1.89 µM (active)

## COc1cc(-c2nc(NC(=O)c3cc4cc(C)cc(C)c4n3CC(=O)O)sc2CCC2CCCCC2)c(OC)cc1Cl
[1]
  outcome: inactive
[2]
  AC50: 8.19 µM (active)
[14]
  AC50: 7.75 µM (active)
[19]
  AC50: 11.4 µM (active)
